Experimental data as given in PubChem BioAssay AID743398 (Broad Institute, 2014).
In all, about 300,000 compounds went through this assay and about 3,600 (1.2%) were called active. Rule as the data show it: active = activation above about 30% (passing the limit was not always enough); inconclusive = no clear call, values can overlap the other calls. Many of the other results were omitted from the sample, so actives are more common in it than they were.

Assay: activation of beta-catenin signaling reporter – cell-based, plate reader, single point, primary screen (AID 743398);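 also: 0% = neutral control wells and 100% = positive control wells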
Settings: Wnt/beta-catenin reporter cell assay, activator, at 9.35 µM, stronger effect = higher value

SMILES | activation
Cc1ccc(S(=O)(=O)N2CC3C(=O)C[C@@H](c4ccccc4Cl)N(S(=O)(=O)c4ccc(C)cc4)C3CC2c2ccccc2)cc1 (stereo not given in full) | -1.39% (inactive)
Cc1ccc(NC(=O)Nc2nnc(-c3ccncc3)s2)cc1 | 0.919% (inactive)
COc1ccc(C(=O)N2CCCCC2c2cc(C(=O)Nc3ccccc3)no2)cc1 (stereo not given) | -2.86% (inactive)
O=C(c1ccc(N2CCOCC2)c([N+](=O)[O-])c1)N1CCN(c2ccccc2F)CC1 | -6.11% (inactive)
COc1ccccc1N1CCN(/N=C\C(Br)=C\c2ccccc2)CC1 | 7.85% (inactive)
O=C(c1ccccc1)N1N=C(c2ccccc2O)CC1c1ccc(Br)cc1 (stereo not given) | -1.76% (inactive)
O=C(O)CSCc1nc2ccccc2s1 | 39.2% (active)
C=CCOc1ccc(/C=C2/C(=O)ON=C2C)cc1OCC | -0.78% (inactive)
COc1cccc(/C=N/Nc2ccc(Cl)nn2)c1 | 10.5% (inactive)
O=C(c1ccc(N2CCCC2=O)cc1)N1CCN(c2ccc(C(F)(F)F)cc2[N+](=O)[O-])CC1 | -1.11% (inactive)
COc1ccc(C2Nc3ccccc3C(=O)N2c2ccc(Cl)cc2)cc1Cn1cc([N+](=O)[O-])cn1 (stereo not given) | 63.8% (active)
CCn1c(C)cc(=O)cc1-c1ccc(Cl)cc1 | 2.88% (inactive)
O=C1Oc2ccccc2C(=O)/C1=C/c1ccccc1O | -4.19% (inactive)
O=c1oc2ccccc2cc1-c1csc(Nc2ccc(O)cc2)n1 | 48% (active)
COc1ccc(OC)c(C(O)c2nc3ccccc3n2C)c1 (stereo not given) | -0.171% (inactive)
CCOc1ccc2[nH]c(=S)sc2c1 | 6.79% (inactive)
O=C(Cc1nn[nH]n1)NCCC1=CCCCC1 | 1.57% (inactive)
CN(C(=O)COC(=O)c1cc(=O)[nH]c2ccccc12)C1CCCCC1 | 60.6% (active)
CN1CCCc2nc(-c3ccccc3)ccc21 | 28.7% (inactive)
CC(C)(C)C1CCC(=O)N2CCC[C@]2(c2ccccc2)C1 (stereo not given in full) | -2.76% (inactive)
O=C1CC(c2ccccc2)=NN1c1ccc([N+](=O)[O-])cc1 | 5.66% (inactive)
O=C(NCC(=O)N1CCCCCCC1)c1ccccc1Cl | 12.1% (inactive)
Cc1c(C(=O)Nc2ccccn2)oc2ccc(Br)cc12 | 34.7% (active)

SMILES | activation
CC1CCN(C(=O)COC(=O)c2cc(=O)[nH]c3ccccc23)CC1 | -3.48% (inactive)
Cc1cc(/C=C2/SC(=O)N(CC(=O)N3CCCC3)C2=O)c(C)n1C | -1.52% (inactive)
CCCCCCCCN1C(=O)[C@@H](CC(=O)NCc2ccccc2)C[C@@]2(C(=O)OC)C1=C[C@H](C(C)(C)C)O[C@@H]2C | -15% (inactive)
C[C@@H]1CN([C@@H](C)CO)C(=O)CCCn2nncc2CO[C@@H]1CN(C)S(=O)(=O)c1ccc(-c2ccccc2)cc1 | -3.45% (inactive)
Cc1ccc(N)cc1CN1CCN(c2ncc(Cc3ccccc3)cn2)CC1 | -1.28% (inactive)
NC(c1ccccc1)c1csc(NC(=O)Nc2cccc(C(F)(F)F)c2)n1 (stereo not given) | -0.452% (inactive)
Cc1cccc(-c2cnc(C(O)c3ccc4ccccc4c3)[nH]2)c1 (stereo not given) | -0.607% (inactive)
COc1ccc(OCc2cc(C(=O)NCC3(C)COC3)no2)c(Cl)c1 | 7.69% (inactive)
N#CCCN(C(=S)Nc1ccc(Cl)c(Cl)c1)C1CCCCC1 | -1.58% (inactive)
CN(CCc1ccccc1)C(=O)c1cccc(NC(=O)Cc2cccc(NC(=O)C3CCCN(C(=O)C4CCC4)C3)c2)c1 (stereo not given) | -3.51% (inactive)
O=C(CN1CCN(S(=O)(=O)/C=C/c2ccccc2)CC1)Nc1ccc(N2CCOCC2)cc1 | -0.917% (inactive)
COc1ccccc1-c1cc2nc(NCc3cccc(Cl)c3)ccn2n1 | -1.89% (inactive)
O=S(=O)(NCc1ccccn1)c1ccc(Br)s1 | -6.83% (inactive)
O=C(CNC(=O)c1ccc(F)cc1)c1ccccc1 | 12.3% (inactive)
CN(Cc1ccccc1)C(=O)c1cccc(C(=O)N(C)Cc2ccccc2)c1 | 1.74% (inactive)
Cc1ccc2c(N)c(C(=O)c3ccccc3)sc2n1 | 22.1% (inactive)
Oc1c(CN2CCCC2)cc(COCc2ccccc2)c2cccnc12 | 2.52% (inactive)
CC(C)Nc1ncnc2c1ncn2[C@H]1CN(Cc2ccncc2)C[C@@H](CO)O1 | -2.99% (inactive)
CCc1nc2c(OCc3ccccc3)cccn2c1N(C)C(=O)c1ccco1 | -1.39% (inactive)
O=C(NCc1cccnc1)c1cccc(-c2cc3ccccc3oc2=O)c1 | -9.13% (inactive)
O=C(NCCOc1ccccc1)N1[C@H]2CC[C@@H]1C=C(c1ccc(F)cc1OCc1ccccc1)C2 | -5.01% (inactive)
O=C(c1ccc(CS(=O)Cc2ccccc2Cl)o1)N1CCN(c2ccccc2)CC1 (stereo not given) | -4.44% (inactive)
COc1cccc(-c2cnc3c(NC(C)=O)cc(-c4cc(F)ccc4OC)cn23)c1 | -0.939% (inactive)

SMILES | activation
OC(c1ccccc1)c1nc(-c2cnc3ccccc3c2)cs1 (stereo not given) | 50.7% (active)
COc1ccc(-c2csc(Nc3cccc(C)n3)n2)cc1OC | 50% (active)
CCc1ccccc1NC(=O)CSc1nnc(CCNC(=O)OC(C)(C)C)o1 | -2.11% (inactive)
O=C(Nc1ccc2c(c1)OCCO2)C1CCCN(c2ncccn2)C1 (stereo not given) | 45.5% (active)
COc1ccc2c(c1)O/C(=C\c1ccccc1O)C2=O | 39.8% (active)
COc1ccccc1Cc1c(-c2ccc(F)cc2)nc2ccc(C)cn12 | 13% (inactive)
COC(=O)c1ccc(OC(=O)c2cnccn2)cc1 | -1.23% (inactive)
Cc1nn(CC(=O)Nc2ccc(F)cc2)c(=O)c2ccccc12 | -0.309% (inactive)
O=C(Cc1nc2ccccc2[nH]c1=O)c1ccc(Cl)cc1 | 52.5% (active)
COc1ccc(C2/C(=C(/O)c3ccccc3)C(=O)C(=O)N2C)c(OC)c1 (stereo not given) | 0.335% (inactive)
CC(=O)Nc1ccc(C=CC(=O)c2ccc([N+](=O)[O-])cc2)cc1 | -6.15% (inactive)
Cc1cccc(CNC(=O)c2sc(=O)n(Cc3ccccc3C)c2C)c1 | -2.16% (inactive)
O=C(NCCC1=CCCCC1)c1ccc(Cl)c([N+](=O)[O-])c1 | 12.3% (inactive)
Nc1ncnc2c1ncn2[C@@H]1O[C@H](C(=O)N[C@@H](CCc2ccccc2)C(=O)N2CCCN(Cc3cccs3)CC2)[C@@H](O)[C@H]1O | 2.88% (inactive)
O=C(O)c1ccc2c(c1)C(=O)N(c1ccc(/C=C/C(=O)c3ccccc3)cc1)C2=O | 31.9% (active)
CC[C@H](C)[C@H]1CNC(=O)C(=O)N1CC1CCN(CCc2ccc(OC)c(OC)c2)CC1 | -3.36% (inactive)
COc1ccccc1OCC(=O)O/N=C(\N)c1ccccn1 | 55.9% (active)
COC(=O)c1sccc1NN1C(=O)c2ccccc2C1=O | 40.2% (active)
CC1CC(C)CN(CC(=O)Nc2ccc(S(N)(=O)=O)cc2)C1 (stereo not given) | -0.27% (inactive)
O=C(NC(=O)N1CCOCC1)c1ccccc1 | -2.28% (inactive)
COc1cc(OC)cc(-c2c(-c3ccc(F)cc3)c3cc(-c4ccc5cc[nH]c5c4)ccc3n2C)c1 | -17.5% (inactive)
COc1ccc(C2=Nc3ccccc3NC(=O)C2N(C(=O)c2cc3ccccc3[nH]2)c2ccccc2)cc1 (stereo not given) | 23.9% (inactive)
COc1cccc(CNC(=O)[C@H]2CCCN2C(=O)[C@H]2CCCN2C(=O)c2ccc(F)cc2)c1 | -3.18% (inactive)

SMILES | activation
CC1(C)OC(=O)C2=C(CC(CCc3ccccc3)OC2c2ccc(Cl)cc2)O1 (stereo not given) | -2.32% (inactive)
O=S(=O)(Nc1ccc2nc(N3CCOCC3)sc2c1)c1ccccc1 | 29.3% (inactive)
CCCCN1Cc2c(nc3cc(-c4ccccc4)[nH]n3c2=O)C1=O | 0.267% (inactive)
C=CCc1cccc2cc(C(=O)NC3CCCC3)c(=O)oc12 | -0.536% (inactive)
O=C(Nc1ccc2ccccc2c1[N+](=O)[O-])c1ccccc1 | 55.8% (active)
O=C(NCCCn1ccnc1)c1ccccc1F | -0.169% (inactive)
Cc1nonc1NC(=O)CSc1nc2ccccc2cc1C#N | 24.4% (inactive)
COc1ccc(C2Nc3ccccc3C(=O)N2Cc2ccccc2)cc1Cn1nnc2ccccc21 (stereo not given) | -5.17% (inactive)
Cc1csc(NC(=O)c2ccc(C)s2)n1 | 43.1% (active)
O=C(NCc1ccc(F)cc1)c1cc(C2CCCCN2C(=O)c2ccccn2)on1 (stereo not given) | -0.749% (inactive)
O=C(Nc1ccccc1N1CCN(C(=O)c2ccccc2)CC1)c1ccc2c(c1)OCO2 | 1.55% (inactive)
COc1ccc(C(=O)O/N=C(\N)c2ccccn2)cc1[N+](=O)[O-] | 17% (inactive)
O=C(NCCOc1ccccc1)c1ccccc1F | 2.79% (inactive)
O=C(c1ccco1)N1CCN(C(=O)c2cc(-c3ccccc3F)no2)CC1 | 1.22% (inactive)
Cc1ccc(Nc2nc(-c3ccc(O)cc3O)cs2)nc1 | 59.5% (active)
CCNc1nc(NCC)nc(N/N=C/c2ccc(O)c(OC)c2)n1 | -3.98% (inactive)
Cc1ccc2nc(N3C(=O)C(O)=C(C(=O)c4ccco4)C3c3cccc(O)c3)sc2c1 (stereo not given) | 8.29% (inactive)
COC(=O)C(C)Oc1ccc2c(c1)O/C(=C\c1cccc(Br)c1)C2=O (stereo not given) | -0.1% (inactive)
CCCn1c(N)c(C(=O)CSc2nnc3n2CCCCC3)c(=O)[nH]c1=O | 44.1% (active)
CC(C)(C)Cc1c(C2CCCCC2)nc2ccc(Br)cn12 | -1.26% (inactive)
c1cnc(N2CCN(c3ccc4ccccc4n3)CC2)nc1 | 36.8% (active)
